Calls of active or inactive are those of the source. How the calls were made is not given here.
Target: Thyrotropin receptor (Homo sapiens) (UniProt P16473)
Test: Concentration-response assay for inverse agonists of the thyroid stimulating hormone receptor: ELISA activity detection
Conditions: HEK293-TSHR basal cAMP, ELISA chemiluminescence, 1 h
Description: TSH is an alpha/beta heterodimeric glycoprotein hormone secreted from the anterior pituitary gland which belongs to the glycoprotein hormone family. The actions of TSH are mediated by a seven-transmembrane receptor, which upon TSH binding couples preferentially to the G-alpha (s) protein (Gs), resulting in activation of adenylate cyclase and increase in cyclic adenosine 3', 5' monophosphate (cAMP). The TSH receptor (THSR) is mainly expressed in thyroid follicular cells and regulates their growth and function. This cell based assay was conducted on a TSHR transfected HEK 293 cell line, measuring cAMP stimulation using antibody-based Homogeneous Time Resolved Fluorescence (HTRF). Our goal is to identify small molecules that will inhibit (antagonize) the thyroid-stimulating hormone receptor (TSHR), a member of the 7 transmembrane-spanning receptor (7TMR) family of cell surface receptors. TSHR-mediated hyperthyroidism is important in thyroid pathology. The development of small molecule antagonists of TSHR may lead to therapeutic approaches for TSHR-mediated hyperthyroidism caused by constitutively activating mutations or stimulating auto-antibodies associated with Graves' disease. Graves' disease is the leading cause of hyperthyroidism and is caused by autoantibodies that stimulate TSHR (TsAbs) causing thyroid growth and unregulated overproduction of thyroid hormones and existing treatments have liabilities (agranulocytosis). In addition, TSHRs are known to be expressed in multiple extrathyroidal tissues including bone, brain, kidney, testis, fat and cells of the immune system but the role of the TSHR in these tissues is not clear. Therefore, TSHR antagonists/inverse agonists could be used as probes of extrathyroidal TSHR function. Finally, TSHR inverse agonists, which are a subclass of antagonists that inhibit agonist-independent (or basal or constitutive) TSHR signaling, could be used to inhibit TSH-independent signaling in patients with recurrent or metastatic thyroid cancer who are receiving thyroid hormone to suppress TSH. A confirmatory assay of TSHR inverse agonists was conducted on a HEK 293 cell line stably expressing the TSHR, using an ELISA based cAMP competition assay using cAMP-Screen Direct System (Applied Biosystems, Foster City, CA) to measure cAMP stimulation.
Transiently transfected HEK-EM 293 cells or cells stably expressing TSHRs were seeded into 96-well plates at a density of 7 x10^4 cells per well in DMEM containing 10% FBS. Cells were cultured for 24 h before incubation for 20 min in HBSS/10 mM HEPES (pH 7.4). To determine basal cAMP production, cells were incubated for 1 h at 37 C in a humidified incubator in HBSS/HEPES containing 1mM IBMX (Sigma Chemical Co., St. Louis, MO) in the presence or absence of compound. The levels of cAMP in cells incubated in HBSS/HEPES without IBMX were subtracted in all experiments. After aspiration of the incubation medium, cells were lysed using lysis buffer of the cAMP-Screen Direct system (Applied Biosystems, Foster City, CA). The cAMP content of the cell lysate was determined using the method described in the manufacturer's protocol. The chemiluminescence signal was measured in a VICTOR3 V 1420 multilabel counter (PerkinElmer, Norwalk, CT). The potency (IC50) of the ligands were obtained from dose-response curves by data analysis with GraphPad Prism 4 for Windows.

Sequence of Thyrotropin receptor (Homo sapiens) (P16473 whole entry, looked up): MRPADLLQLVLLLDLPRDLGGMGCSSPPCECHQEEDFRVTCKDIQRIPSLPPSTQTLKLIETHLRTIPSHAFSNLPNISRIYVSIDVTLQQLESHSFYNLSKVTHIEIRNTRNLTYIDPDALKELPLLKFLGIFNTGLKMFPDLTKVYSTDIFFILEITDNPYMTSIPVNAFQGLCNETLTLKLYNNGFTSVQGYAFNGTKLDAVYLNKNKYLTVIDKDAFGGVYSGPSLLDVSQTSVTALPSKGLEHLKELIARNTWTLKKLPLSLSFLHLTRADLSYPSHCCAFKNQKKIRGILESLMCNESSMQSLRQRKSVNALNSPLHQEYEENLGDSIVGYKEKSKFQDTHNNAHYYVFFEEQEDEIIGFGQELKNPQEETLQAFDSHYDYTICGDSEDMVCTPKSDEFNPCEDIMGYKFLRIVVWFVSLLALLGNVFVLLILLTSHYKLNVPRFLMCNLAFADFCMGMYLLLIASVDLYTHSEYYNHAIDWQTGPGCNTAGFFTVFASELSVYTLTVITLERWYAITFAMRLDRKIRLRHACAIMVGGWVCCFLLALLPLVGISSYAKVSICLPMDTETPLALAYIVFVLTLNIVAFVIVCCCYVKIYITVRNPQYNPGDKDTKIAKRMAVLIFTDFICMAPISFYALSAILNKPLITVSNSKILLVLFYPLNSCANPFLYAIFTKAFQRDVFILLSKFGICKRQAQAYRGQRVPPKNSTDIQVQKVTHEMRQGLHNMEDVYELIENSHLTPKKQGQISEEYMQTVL

Structure (SMILES) | outcome | IC50
COc1ccc(C2Nc3ccccc3C(=O)N2Cc2cccs2)cc1COc1c(C)cccc1C (stereo unspecified) | inactive | 
COc1ccc(C2Nc3ccccc3C(=O)N2Cc2ccccc2)cc1COc1c(C)cccc1C (stereo unspecified) | inactive | 
COc1ccc(C2Nc3cccc(O)c3C(=O)N2Cc2ccco2)cc1COc1c(C)cc(NC(C)=O)cc1C (stereo unspecified) | inactive | 
COc1ccc(C2Nc3ccccc3C(=O)N2Cc2ccco2)cc1COc1ccccc1C (stereo unspecified) | inactive | 
COc1ccc(C2Nc3ccccc3C(=O)N2Cc2ccccn2)cc1COc1c(C)cccc1C (stereo unspecified) | inactive | 
COc1ccc(C2Nc3ccccc3C(=O)N2Cc2ccco2)cc1COc1c(C)cc(NC(C)=O)cc1C (stereo unspecified) |  | 6 µM (active)
COc1ccc(C2Nc3ccccc3C(=O)N2Cc2cccnc2)cc1COc1c(C)cccc1C (stereo unspecified) |  | 7 µM (active)
Cc1cccc(C)c1OCc1cccc(C2Nc3ccccc3C(=O)N2Cc2ccco2)c1 (stereo unspecified) |  | 5 µM (active)
CCc1cccc(CC)c1OCc1cc(C2Nc3ccccc3C(=O)N2Cc2ccco2)ccc1OC (stereo unspecified) |  | 11 µM (active)
COc1ccc(C2Nc3ccccc3C(=O)N2Cc2ccco2)cc1CSc1c(C)cccc1C (stereo unspecified) | inactive | 
COc1ccc(C2Nc3ccccc3C(=O)N2Cc2ccc(C)o2)cc1COc1c(C)cccc1C (stereo unspecified) | inactive | 
